Data on 4 compounds can be found in PubChem BioAssay.

Records with an inconclusive call do not appear. Active and inactive are the calls of the source.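 Rule for the calls, unless noted: active = inhibition above 54%, about 3 SD of non-fluorescent compounds; inactive = the rest.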

The nature of test [1]: yeast TOR pathway RPL19A-GFP modulators, primary screen, cell-based, S. cerevisiae, multiplex flow cytometry (AID 1862; in the data active = percent of DMSO control GFP below about 86%;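 note: lower values mimic rapamycin by blocking the RPL19A rise seen in DMSO cells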). The conditions noted are these: S. cerevisiae RPL19A-GFP strain, flow cytometry fluorescence, 3 h; at 10 µM; stronger effect = lower value. On the technique in general: In flow cytometry, cells or beads pass a laser one at a time.
Test [2] can be described thus: modulators of MEP2-GFP levels in yeast, primary screen, S. cerevisiae, multiplex flow cytometry (AID 1867;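 active = GFP response, as percent of the DMSO control, above the screen-wide mean plus 3 SD, about 139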;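 note: median GFP channel fluorescence of barcode-gated MEP2-GFP cells measured by flow cytometry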). The conditions noted are these: S. cerevisiae MEP2-GFP strain, 3 h, at 10 µM, stronger effect = higher value, 100% means same as DMSO wells.
Test [3] in a line: modulators of CIT2-GFP expression in yeast, primary screen, S. cerevisiae, GFP fusion, multiplex flow cytometry (AID 1870;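 active = percent response above a set limit, the screen-wide mean plus 3 SD, cut at about 130% in these data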;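 note: barcoded CIT2-GFP strain pooled with four other GFP strains with rapamycin as positive control; median GFP fluorescence per well over plate mean of DMSO wells so 100% = DMSO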). The conditions noted are these: 3 h, at 10 µM, stronger effect = higher value.
Test [4] is described as follows: modulators of LAP4-GFP expression in yeast, primary screen, S. cerevisiae, multiplex flow cytometry (AID 1873;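 active = GFP signal, as percent of the solvent control, above the screen mean plus 3 SD, about 149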). The conditions noted are these: 3 h, at 10 µM, stronger effect = higher value.
Test [5] in a line: modulators of AGP1-GFP expression in yeast TOR pathway, primary screen, cell-based, multiplex flow cytometry, S. cerevisiae (AID 1887;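 active = GFP signal above the screen-wide mean plus 3 SD, that is over about 124.5% of the solvent control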;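 note: AGP1-GFP fusion strain of S. cerevisiae within a five-strain barcoded multiplex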). The conditions noted are these: 3 h, at 10 µM, stronger effect = higher value.
Test [6] in a line: inhibitors of CD8+ T cell-vesicle binding, pilot screen, LFA-1/ICAM-1 modulator project, MLPCN validation set, flow cytometry (AID 2523;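 active = response below a set limit, under 55% cells CD8-positive and vesicle-bound, and CD8 cells' 90th-percentile brightness under 279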;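 for vesicle binding response: mean PE anti-B7-1 fluorescence of CD8+ cells relative to row control; 100% = QL9-loaded vesicles with DMSO vehicle in the same plate row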). The conditions noted are these: 2C mouse CD8+ T cells, at 7 µM, stronger effect = lower value; double positive events: measured here: CD8+/vesicle+ event percentage.
Test [7] concerns the target Integrin beta-1 (Homo sapiens) + Integrin alpha-4 (Homo sapiens) (UniProt P13612+P05556). Description: inhibition of HUTS-21 binding to VLA-4, pilot screen, VLA-4 allosteric modulator project, U937 cells, HUTS-21 mAb, flow cytometry, validation set (AID 2674;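 active = inhibition above 50%, about 3 SD of the validation set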;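 note: antibody binding induced by the VLA-4 ligand LDV present at three times its Kd; 0% = LDV ligand with antibody and no compound and 100% = antibody without LDV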). Particulars: HUTS-21 LIBS mAb binding, at 6.7 µM, stronger effect = higher value, binding induced by LDV ligand.
Test [8] in a line: superoxide lowering in aged yeast cells, pilot screen, validation compound set (AID 2706;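 active = superoxide response below 65% of plate, a cut near 3 SD across the whole screen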;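 note: yeast exposed to compound for one week at 30 degrees C before staining; 100% = mean of all compound wells on the same plate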). The conditions noted are these: S. cerevisiae aging, superoxide DHE fluorescence; at 10 µM; stronger effect = lower value.
The target of test [9] is Beta-adrenergic receptor kinase 1 (Homo sapiens) (UniProt P25098). Description: GRK2 binders displacing RNA aptamer, biochemical, validation, human GRK2, bead flow cytometry (AID 488806;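 active = aptamer binding inhibition above 30%, about 3 SD of noise from non-fluorescent compounds; inactive = inhibition at or below 30%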). The conditions noted are these: bead-bound GRK2, FAM-aptamer displacement, at 10 µM, stronger effect = higher value.
For test [10], the target named is Beta-2 adrenergic receptor (Homo sapiens) (UniProt P07550). Description: beta2AR agonists driving receptor internalization, pilot screen, cell-based, FAP fluorogen, flow cytometry, validation set (AID 504459;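 active = percent response above 42, roughly 3 SD of non-fluorescent test compounds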;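 note: agonist-driven loss of surface beta2AR via internalization measured by FAP dye flow cytometry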). Particulars: Am2.2-beta2AR cells, FAP surface receptor flow cytometry; at 10 µM; stronger effect = higher value.
The target of test [11] is AP-2 complex subunit beta (Homo sapiens) (UniProt P63010). Put plainly: inhibitors of arrestin peptide binding to AP2, pilot screen, biochemical, validation set, GST-AP2 beads, flow cytometry (AID 504541).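 Note: AP2 carries R879A mutation and is captured from E. coli lysate; bead-bound FITC arrestin peptide fluorescence measuring arrestin peptide binding to AP2; 0% = DMSO wells and 100% = excess unlabeled arrestin peptide control.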 Particulars: FITC arrestin peptide, at 10 µM, stronger effect = higher value, AP2 beta2 appendage fragment, R879A mutant.
Test [12] can be described thus: yeast V-ATPase proton transport modulators, S. cerevisiae, pHLuorin, HTS validation (AID 504600; in the data active = response above about 15%;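 note: plate controls were DMSO for no effect and reference compound for full effect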). Particulars: S. cerevisiae pHLuorin cytosolic pH, at 10 µM, stronger effect = higher value.
For test [13], the system named is anti-desmoglein-3 scFv antibody binding to human DSG3. Put plainly: inhibitors of anti-DSG3 scFv binding to DSG3, pilot screen, biochemical, validation compound set, bead-based, flow cytometry (AID 588368;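 active = binding below the plate cutoff, the plate median minus 3 SD, with a reading above zero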;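 note: signal is the median channel fluorescence of bead-bound GFP antibody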). The conditions noted are these: Protein G beads, DSG3-Fc, scFv-GFP binding, at 10 µM, stronger effect = lower value.
A short description of test [14]: inhibitors of fungal efflux pumps CDR1, CDR2, MDR1, pilot screen, validation compound set, multiplex, phenotypic (AID 588506;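 active = efflux inhibition above 0.42, the validation set average plus 4 SD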;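 note: Nile Red retained in cells so higher fluorescence means more efflux inhibition; 0 = negative control wells and 1 = enniatin B 25 µM full block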). Particulars: S. cerevisiae pump-expressing triplex, Nile Red efflux flow cytometry; at 10 µM; stronger effect = higher value; the pumps come from Candida albicans.
The target in test [15] is ATP-binding cassette sub-family B member 6 (Homo sapiens) (UniProt Q9NP58). Put plainly: ABCB6 transporter inhibitors, pilot screen, K562-ABCB6 cells, flow cytometry, validation set (AID 588550;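 active = inhibition above the screen-wide mean plus 3 SD, about 51%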;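 note: 0% = DMSO wells and 100% = benzethonium chloride 70 µM positive control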). Particulars: K562-ABCB6 porphyrin accumulation, 1 h, at 10 µM, stronger effect = higher value.
Test [16] is described as follows: promoters of myeloid differentiation in arrested cells, primary screen, cell-based, GFP/MAC1 double positive, flow cytometry, validation set (AID 588685;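 active = differentiation response of at least 50%, scaled between solvent and reference control, from cells with both markers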;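 note: compound exposure lasts four days before antibody staining and flow analysis; 0% = DMSO wells and 100% = 5 µM fulvestrant positive control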). The conditions noted are these: ER-HoxA9 marrow cells, stronger effect = higher value, normalized: vehicle 0, fulvestrant 100.

Chain of Beta-adrenergic receptor kinase 1 (Homo sapiens) (P25098 whole entry, looked up): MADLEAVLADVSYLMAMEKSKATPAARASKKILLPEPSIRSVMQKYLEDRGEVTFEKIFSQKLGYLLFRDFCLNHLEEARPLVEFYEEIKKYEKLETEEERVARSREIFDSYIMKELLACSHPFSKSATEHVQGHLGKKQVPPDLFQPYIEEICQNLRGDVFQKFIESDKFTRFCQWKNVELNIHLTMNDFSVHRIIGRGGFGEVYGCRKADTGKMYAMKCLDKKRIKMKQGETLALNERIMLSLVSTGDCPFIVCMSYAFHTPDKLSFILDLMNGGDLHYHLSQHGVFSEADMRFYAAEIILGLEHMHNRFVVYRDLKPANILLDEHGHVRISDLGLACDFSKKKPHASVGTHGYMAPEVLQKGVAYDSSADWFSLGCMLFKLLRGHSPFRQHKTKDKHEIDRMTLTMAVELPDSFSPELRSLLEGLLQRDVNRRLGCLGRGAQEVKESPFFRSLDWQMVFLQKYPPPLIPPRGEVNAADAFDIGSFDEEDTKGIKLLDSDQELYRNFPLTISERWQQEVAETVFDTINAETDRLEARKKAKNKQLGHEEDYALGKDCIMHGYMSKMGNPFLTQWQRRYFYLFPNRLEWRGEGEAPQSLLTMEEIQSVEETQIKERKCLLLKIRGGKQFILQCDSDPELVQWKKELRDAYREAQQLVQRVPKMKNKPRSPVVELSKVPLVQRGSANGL
Chain of AP-2 complex subunit beta (Homo sapiens) (P63010 whole entry, looked up, the tested form may be a part, one chain of several): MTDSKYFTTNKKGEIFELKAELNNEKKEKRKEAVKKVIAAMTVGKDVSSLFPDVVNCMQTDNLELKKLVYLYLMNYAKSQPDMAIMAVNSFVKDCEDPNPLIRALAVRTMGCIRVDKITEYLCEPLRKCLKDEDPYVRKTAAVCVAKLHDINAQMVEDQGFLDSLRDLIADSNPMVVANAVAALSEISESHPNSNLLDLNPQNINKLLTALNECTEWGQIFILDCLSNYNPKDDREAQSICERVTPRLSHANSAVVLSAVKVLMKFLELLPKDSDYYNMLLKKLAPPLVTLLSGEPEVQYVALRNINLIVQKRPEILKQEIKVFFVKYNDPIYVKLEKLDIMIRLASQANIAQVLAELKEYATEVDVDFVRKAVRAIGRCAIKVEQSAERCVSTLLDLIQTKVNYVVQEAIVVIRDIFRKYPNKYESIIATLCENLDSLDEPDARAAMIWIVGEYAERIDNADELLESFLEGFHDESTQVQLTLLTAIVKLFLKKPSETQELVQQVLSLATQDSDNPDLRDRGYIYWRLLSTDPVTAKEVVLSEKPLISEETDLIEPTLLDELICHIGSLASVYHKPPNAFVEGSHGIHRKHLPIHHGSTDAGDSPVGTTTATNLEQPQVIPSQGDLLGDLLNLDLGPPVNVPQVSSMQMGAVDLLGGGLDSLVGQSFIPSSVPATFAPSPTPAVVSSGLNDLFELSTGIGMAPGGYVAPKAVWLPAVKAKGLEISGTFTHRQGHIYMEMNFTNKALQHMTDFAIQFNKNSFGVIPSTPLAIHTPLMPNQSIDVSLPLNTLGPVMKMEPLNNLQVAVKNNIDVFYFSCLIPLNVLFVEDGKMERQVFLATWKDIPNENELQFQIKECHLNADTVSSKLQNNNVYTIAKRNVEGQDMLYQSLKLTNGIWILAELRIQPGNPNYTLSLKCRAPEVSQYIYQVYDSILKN
Chain of Integrin beta-1 (Homo sapiens) + Integrin alpha-4 (Homo sapiens) (P05556 whole entry, looked up): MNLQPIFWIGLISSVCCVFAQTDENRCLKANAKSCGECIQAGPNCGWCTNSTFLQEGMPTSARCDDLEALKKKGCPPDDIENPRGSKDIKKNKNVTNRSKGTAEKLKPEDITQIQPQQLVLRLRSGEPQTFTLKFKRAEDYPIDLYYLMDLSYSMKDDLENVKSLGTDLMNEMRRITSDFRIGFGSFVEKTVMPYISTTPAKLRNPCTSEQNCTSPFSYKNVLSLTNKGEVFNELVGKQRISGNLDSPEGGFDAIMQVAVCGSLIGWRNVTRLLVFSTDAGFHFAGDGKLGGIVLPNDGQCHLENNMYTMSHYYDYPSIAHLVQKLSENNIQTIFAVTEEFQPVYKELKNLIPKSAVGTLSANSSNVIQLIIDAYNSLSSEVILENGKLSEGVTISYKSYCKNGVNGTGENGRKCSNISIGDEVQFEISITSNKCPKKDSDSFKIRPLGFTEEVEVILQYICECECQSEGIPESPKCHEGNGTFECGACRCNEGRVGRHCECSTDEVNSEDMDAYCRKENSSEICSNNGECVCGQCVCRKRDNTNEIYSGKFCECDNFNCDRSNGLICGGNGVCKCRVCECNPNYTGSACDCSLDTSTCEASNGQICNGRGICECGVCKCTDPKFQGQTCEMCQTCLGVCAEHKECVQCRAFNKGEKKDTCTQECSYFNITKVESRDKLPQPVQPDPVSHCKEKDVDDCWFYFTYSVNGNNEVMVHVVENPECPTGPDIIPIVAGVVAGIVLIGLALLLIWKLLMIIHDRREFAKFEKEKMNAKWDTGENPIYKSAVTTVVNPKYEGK
Chain of Integrin beta-1 (Homo sapiens) + Integrin alpha-4 (Homo sapiens) (P13612 whole entry, looked up): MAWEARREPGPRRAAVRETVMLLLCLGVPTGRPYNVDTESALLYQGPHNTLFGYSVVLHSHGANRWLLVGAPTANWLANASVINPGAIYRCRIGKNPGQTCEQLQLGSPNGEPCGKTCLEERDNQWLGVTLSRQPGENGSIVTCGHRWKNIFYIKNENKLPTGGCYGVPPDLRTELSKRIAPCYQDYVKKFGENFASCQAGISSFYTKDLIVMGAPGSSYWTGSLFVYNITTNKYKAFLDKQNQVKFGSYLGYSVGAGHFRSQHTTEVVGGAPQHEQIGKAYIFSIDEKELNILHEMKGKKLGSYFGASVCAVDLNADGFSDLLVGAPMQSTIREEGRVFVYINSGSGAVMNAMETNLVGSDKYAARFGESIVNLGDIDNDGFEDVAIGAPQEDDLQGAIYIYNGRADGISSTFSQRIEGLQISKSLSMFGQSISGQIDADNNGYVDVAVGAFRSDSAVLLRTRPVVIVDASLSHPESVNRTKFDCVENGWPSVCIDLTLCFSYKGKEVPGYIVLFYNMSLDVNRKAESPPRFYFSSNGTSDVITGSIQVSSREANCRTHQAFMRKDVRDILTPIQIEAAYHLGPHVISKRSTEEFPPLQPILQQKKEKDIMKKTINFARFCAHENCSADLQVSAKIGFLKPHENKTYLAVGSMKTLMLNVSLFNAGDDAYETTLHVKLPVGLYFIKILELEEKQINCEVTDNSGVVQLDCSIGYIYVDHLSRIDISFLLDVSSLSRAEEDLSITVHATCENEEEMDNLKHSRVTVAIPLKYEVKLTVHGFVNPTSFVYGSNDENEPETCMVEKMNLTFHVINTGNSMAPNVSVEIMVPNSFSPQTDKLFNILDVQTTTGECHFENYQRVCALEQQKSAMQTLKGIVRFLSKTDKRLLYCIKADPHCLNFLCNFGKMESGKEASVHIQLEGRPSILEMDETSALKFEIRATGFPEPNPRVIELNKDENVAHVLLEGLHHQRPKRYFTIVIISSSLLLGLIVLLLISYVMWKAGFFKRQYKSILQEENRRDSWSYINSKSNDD
Chain of Beta-2 adrenergic receptor (Homo sapiens) (P07550 whole entry, looked up): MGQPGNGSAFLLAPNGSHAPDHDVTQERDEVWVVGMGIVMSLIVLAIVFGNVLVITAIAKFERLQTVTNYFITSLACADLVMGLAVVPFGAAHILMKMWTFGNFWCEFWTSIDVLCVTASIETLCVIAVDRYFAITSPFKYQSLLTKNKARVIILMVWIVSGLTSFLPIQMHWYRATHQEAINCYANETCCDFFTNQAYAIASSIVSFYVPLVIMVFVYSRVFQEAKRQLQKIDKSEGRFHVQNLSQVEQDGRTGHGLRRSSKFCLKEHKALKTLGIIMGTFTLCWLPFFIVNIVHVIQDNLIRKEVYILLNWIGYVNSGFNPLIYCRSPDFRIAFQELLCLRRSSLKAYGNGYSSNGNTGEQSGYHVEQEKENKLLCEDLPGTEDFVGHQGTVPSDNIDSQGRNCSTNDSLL
Chain of ATP-binding cassette sub-family B member 6 (Homo sapiens) (Q9NP58 whole entry, looked up): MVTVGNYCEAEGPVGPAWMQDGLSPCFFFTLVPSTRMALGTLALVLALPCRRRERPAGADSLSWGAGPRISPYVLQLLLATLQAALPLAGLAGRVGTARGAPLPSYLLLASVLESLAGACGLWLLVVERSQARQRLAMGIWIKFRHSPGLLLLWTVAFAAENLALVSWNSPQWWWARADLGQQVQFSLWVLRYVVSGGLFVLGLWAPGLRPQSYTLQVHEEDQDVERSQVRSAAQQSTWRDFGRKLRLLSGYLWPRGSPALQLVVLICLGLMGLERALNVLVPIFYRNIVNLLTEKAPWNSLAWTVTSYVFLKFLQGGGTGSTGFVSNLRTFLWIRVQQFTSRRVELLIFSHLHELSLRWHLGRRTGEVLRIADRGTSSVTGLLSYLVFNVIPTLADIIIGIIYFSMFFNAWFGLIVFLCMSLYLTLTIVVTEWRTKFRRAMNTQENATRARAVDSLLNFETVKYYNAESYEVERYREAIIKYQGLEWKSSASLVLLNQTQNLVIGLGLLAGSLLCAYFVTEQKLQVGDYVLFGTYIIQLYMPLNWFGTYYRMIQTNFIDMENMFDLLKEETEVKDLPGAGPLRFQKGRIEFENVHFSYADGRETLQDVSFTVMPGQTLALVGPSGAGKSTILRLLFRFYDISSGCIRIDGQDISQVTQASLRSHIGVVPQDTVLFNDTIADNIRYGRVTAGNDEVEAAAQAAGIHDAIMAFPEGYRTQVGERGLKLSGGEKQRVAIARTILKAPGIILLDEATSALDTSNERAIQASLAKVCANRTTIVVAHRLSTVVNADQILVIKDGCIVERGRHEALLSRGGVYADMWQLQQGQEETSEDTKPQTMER

As usually defined, the inhibition is the change of the read-out against control, counted positive when it falls. `CN(C)CCOC(c1ccccc1)c1ccccc1` (tested in a mixture with another compound): the percent of DMSO control GFP in test [1] was 103% (inactive). Further, the GFP response vs DMSO in test [2] was 99.3% (inactive); in test [4], 91.4% (inactive). Moreover, in [3], the percent response of DMSO control was 98.9% (inactive). The GFP response, % of DMSO in [5] was 96.4% (inactive). This compound gave a double positive events in test [6] of 58.3%. Moreover, the vesicle binding response in test [6] was 138% (inactive). For the same compound, the results for the inhibition in test [7], in [11] and in [15] were 13% (inactive), -10.1% (inactive) and 2% (inactive), respectively. Also, in [8], the superoxide response (% of plate) was 91.9% (inactive). The aptamer binding inhibition in test [9] is 3% (inactive). For the same compound, the response in [10] is -5.43% (inactive); in test [12], -1% (inactive). For the same compound, in [13], the binding (% of control) was 93.3% (inactive). In [14], the efflux inhibition (fraction of control) was 0.27 (inactive). Further, in test [16], the differentiation response is 5.13% (inactive).

`Cc1nonc1CN(C)C(=O)c1ccc(OC2CCN(C(=O)c3cccnc3)CC2)cc1`: the percent of DMSO control GFP in [1] is 103% (inactive). Also, the results for the GFP response vs DMSO in test [2] and in [4] were 105% (inactive) and 98% (inactive), respectively. For the same compound, the percent response of DMSO control in [3] is 109% (inactive). For the same compound, the GFP response, % of DMSO in test [5] is 102% (inactive). The same compound registered a double positive events in test [6] of 57.8%. For the same compound, the vesicle binding response in test [6] is 176% (inactive). Moreover, the inhibition was 12.3% (inactive) in [7], -7.99% (inactive) in [11] and 12% (inactive) in [15]. Moreover, the superoxide response (% of plate) in test [8] is 94.8% (inactive). For the same compound, the aptamer binding inhibition in [9] is 0% (inactive). For the same compound, the response was -1.64% (inactive) in test [10] and 2.88% (inactive) in test [12]. In addition, the binding (% of control) in [13] is 103% (inactive). The efflux inhibition (fraction of control) in test [14] is 0.05 (inactive). Besides, in [16], the differentiation response was -8.96% (inactive).

As for `CC(C)OC(=O)C1C2C=CC3(CN(CC4CCCO4)C(=O)C13)O2` (stereo not drawn), the percent of DMSO control GFP in test [1] was 99.1% (inactive). The GFP response vs DMSO is 104% (inactive) in [2] and 117% (inactive) in [4]. Besides, the percent response of DMSO control in test [3] was 98.6% (inactive). The GFP response, % of DMSO in [5] was 102% (inactive). In test [6], this compound yielded a double positive events of 58.9%. For the same compound, in test [6], the vesicle binding response was 152% (inactive). Moreover, the inhibition was -4.52% (inactive) in test [7], -4.29% (inactive) in [11] and 7% (inactive) in test [15]. For the same compound, the superoxide response (% of plate) in test [8] is 100% (inactive). The aptamer binding inhibition in test [9] is 1% (inactive). For the same compound, the response in [10] was 1.99% (inactive); in [12], -0.97% (inactive). For the same compound, the binding (% of control) in test [13] is 98% (inactive). The efflux inhibition (fraction of control) in test [14] is 0.19 (inactive). Also, in test [16], the differentiation response was -16.8% (inactive).

As to `Cc1nc2cc3ccccc3cc2c(=O)[nH]1`, the percent of DMSO control GFP in test [1] is 102% (inactive). For the same compound, the values for the GFP response vs DMSO in test [2] and in test [4] were 106% (inactive) and 104% (inactive), respectively. In addition, the percent response of DMSO control in [3] is 101% (inactive). For the same compound, the GFP response, % of DMSO in [5] is 96.6% (inactive). In addition, in test [6], the double positive events came to 60.4%. Also, the vesicle binding response in test [6] was 160% (inactive). For the same compound, the results for the inhibition in [7], in [11] and in test [15] were -26.1% (inactive), -19.1% (inactive) and -9% (inactive), respectively. Also, in [8], the superoxide response (% of plate) was 104% (inactive). Also, the aptamer binding inhibition in [9] is 6% (inactive). Moreover, the response in test [10] is 9.81% (inactive); in test [12], 1.08% (inactive). The binding (% of control) in test [13] is 98% (inactive). Moreover, the efflux inhibition (fraction of control) in test [14] was 0.07 (inactive). In addition, the differentiation response in test [16] was -2.64% (inactive).
